Most compounds without a hit are left out; they make up all but 3.2% or so of the library.
Mtb FBA inh = Mtb FBA enzyme inhibitors, primary screen, biochemical, fluorescence, strain H37Rv. purified M. tuberculosis FBA, fluorescence read-out. inhibition, % at 1 µM. 2.3% of 360,000 active. AID 588726, 2011; in the data active = inhibition above about 27%
TcdB GH inh = TcdB glycohydrolase inhibitors, primary screen, biochemical, single point, plate reader; AID 652162, 2013; TcdB glycohydrolase enzymatic assay; 0.24% of 350,000 active; inhibition, % at 9.99 µM; Toxin B (Clostridioides difficile), P18177; in the data active = inhibition above about 10%
Target sequence (P18177 whole entry, looked up): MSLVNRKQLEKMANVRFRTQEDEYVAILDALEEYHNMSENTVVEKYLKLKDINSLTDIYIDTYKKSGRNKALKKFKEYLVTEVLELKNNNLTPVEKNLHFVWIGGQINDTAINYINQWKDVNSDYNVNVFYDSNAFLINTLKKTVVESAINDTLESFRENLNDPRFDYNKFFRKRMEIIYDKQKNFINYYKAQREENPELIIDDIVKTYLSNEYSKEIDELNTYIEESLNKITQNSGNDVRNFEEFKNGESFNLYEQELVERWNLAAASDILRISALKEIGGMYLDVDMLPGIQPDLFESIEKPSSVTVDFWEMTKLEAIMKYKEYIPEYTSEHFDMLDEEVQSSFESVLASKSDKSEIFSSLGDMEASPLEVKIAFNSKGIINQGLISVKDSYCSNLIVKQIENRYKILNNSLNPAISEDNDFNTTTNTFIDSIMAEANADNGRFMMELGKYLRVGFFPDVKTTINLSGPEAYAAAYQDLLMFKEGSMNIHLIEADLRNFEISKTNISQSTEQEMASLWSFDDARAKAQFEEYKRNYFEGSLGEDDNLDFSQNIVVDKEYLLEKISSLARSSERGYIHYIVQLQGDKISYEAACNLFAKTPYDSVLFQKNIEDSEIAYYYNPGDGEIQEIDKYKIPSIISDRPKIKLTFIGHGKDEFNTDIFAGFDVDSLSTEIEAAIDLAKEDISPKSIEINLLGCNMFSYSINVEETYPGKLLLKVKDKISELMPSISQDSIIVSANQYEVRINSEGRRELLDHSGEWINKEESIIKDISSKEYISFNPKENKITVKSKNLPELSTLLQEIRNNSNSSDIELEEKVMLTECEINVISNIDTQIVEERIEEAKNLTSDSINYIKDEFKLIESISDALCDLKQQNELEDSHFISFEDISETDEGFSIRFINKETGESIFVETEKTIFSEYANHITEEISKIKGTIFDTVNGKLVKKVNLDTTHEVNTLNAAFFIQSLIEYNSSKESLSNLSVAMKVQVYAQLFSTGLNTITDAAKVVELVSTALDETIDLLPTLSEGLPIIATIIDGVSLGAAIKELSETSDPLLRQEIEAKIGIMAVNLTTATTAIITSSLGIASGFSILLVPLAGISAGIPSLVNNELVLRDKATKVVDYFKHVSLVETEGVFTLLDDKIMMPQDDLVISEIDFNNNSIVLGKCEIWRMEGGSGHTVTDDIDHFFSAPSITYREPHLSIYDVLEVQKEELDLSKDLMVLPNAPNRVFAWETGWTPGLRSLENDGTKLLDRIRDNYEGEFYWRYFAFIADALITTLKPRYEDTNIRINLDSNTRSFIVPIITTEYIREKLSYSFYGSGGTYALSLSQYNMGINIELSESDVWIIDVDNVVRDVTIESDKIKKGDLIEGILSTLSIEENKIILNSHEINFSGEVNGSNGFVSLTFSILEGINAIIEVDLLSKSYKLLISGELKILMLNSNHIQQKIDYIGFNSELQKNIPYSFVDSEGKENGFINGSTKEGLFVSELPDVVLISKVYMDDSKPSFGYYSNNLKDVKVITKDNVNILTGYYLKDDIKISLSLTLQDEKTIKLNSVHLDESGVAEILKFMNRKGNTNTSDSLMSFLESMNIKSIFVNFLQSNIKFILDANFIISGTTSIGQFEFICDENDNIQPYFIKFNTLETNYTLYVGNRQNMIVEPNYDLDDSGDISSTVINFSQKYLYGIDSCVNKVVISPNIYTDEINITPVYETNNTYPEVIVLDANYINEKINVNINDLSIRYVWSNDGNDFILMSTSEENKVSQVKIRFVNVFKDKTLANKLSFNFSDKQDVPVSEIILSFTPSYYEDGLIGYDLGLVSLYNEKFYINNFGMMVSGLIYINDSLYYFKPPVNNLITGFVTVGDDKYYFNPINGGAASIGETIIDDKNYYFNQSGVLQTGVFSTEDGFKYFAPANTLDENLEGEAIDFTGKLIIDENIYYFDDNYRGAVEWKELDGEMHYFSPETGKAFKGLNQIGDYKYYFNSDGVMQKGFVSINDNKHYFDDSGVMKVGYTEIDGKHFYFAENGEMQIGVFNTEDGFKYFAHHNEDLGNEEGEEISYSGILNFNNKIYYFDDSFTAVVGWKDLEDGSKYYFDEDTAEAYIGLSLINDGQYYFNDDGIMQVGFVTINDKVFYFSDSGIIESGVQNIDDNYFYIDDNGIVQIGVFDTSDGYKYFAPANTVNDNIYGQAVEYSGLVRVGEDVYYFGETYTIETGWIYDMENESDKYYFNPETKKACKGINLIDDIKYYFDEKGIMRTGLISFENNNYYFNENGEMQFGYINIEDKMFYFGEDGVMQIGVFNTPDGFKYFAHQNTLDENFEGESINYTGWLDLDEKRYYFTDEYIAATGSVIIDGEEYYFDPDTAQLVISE
PrPC TRFRET = inhibitors of human cell surface prion protein PrPC, primary screen, cell-based, TR-FRET | TR-FRET read-out | inhibition, % at 13.8 µM | AID 720596, 2013 | 0.43% of 370,000 active; in the data active = inhibition above about 24%
Y pestis TopoI = Yersinia pestis topoisomerase I inhibitors, primary screen, biochemical, cleavage product accumulation, plate reader, single point; DNA topoisomerase I (Yersinia pestis CO92); activity, % at 10 µM; AID 504884, 2011; Y. pestis Topo-I cleavage product accumulation; 0.064% of 360,000 active; in the data active = activity above about 50%, passing the limit was not always enough
GDH-TPI counter = GDH-TPI coupling enzyme inhibitors, primary screen, artefact control for M. tuberculosis FBA inhibitor project, biochemical, absorbance, full deck | GDH-TPI coupled enzyme counterscreen, NADH absorbance | inhibition, % at 4.8 µM | 1.2% of 360,000 active | AID 588335, 2011; in the data active = inhibition above about 30%
Each line names hits and unclear results; the compound was inactive in the other large screens.

O=S(=O)(c1ccccc1F)N1CCCCN2[C@H](CO)[C@@H](c3ccc(-c4ccccc4)cc3)[C@@H]2C1	none (no result: Mtb FBA inh, PrPC TRFRET, Y pestis TopoI, GDH-TPI counter)
Cc1c(N2C(=O)/C(=C/c3ccccc3)SC2=S)c(=O)n(-c2ccccc2)n1C	GDH-TPI counter 38 (no result: TcdB GH inh)
CCOC(=O)/C=c1/s/c(=C/c2ccc3cc(OC)ccc3c2)c(=O)n1CC(=O)NCC1CCCO1 (stereo unspecified)	TcdB GH inh 12
COc1ccc(C(=O)N/C(=C\c2cccs2)c2nc3ccccc3[nH]2)cc1OC	GDH-TPI counter 49 (no result: TcdB GH inh)
Cc1nc(SCCOc2ccc(F)cc2)c2ccccc2n1	none
CCNc1oc(-c2cccc3ccccc23)nc1C#N	Mtb FBA inh active (no result: TcdB GH inh)
CC(C)(C)c1ccc2c(c1)OC(C(=O)N/N=C\c1ccc(-c3cccc(C(=O)O)c3)o1)CO2 (stereo unspecified)	GDH-TPI counter 39
Cc1cc(C)cc(Cn2c3ccc(NC(=S)NCc4ccccc4F)cc3c(=O)n2C)c1	none
Cc1cccn2c(=O)c(C=C(C#N)C#N)c(N3CCN(c4ccccc4)CC3)nc12	none
C/C=C(/C)C(=O)O[C@@H]1c2c(ccc3ccc(=O)oc23)OC(C)(C)[C@@H]1OC(C)=O	none
Cc1cc(C)nc(NC(=O)/C=C/c2ccc3c(c2)OCO3)c1	GDH-TPI counter 40.0 (no result: TcdB GH inh)
C[C@@H](CSc1ccc(Br)cc1)CN1CC[C@H](NC(=O)OCc2ccccc2)CCC1=O	none
C[C@@H]1CN([C@@H](C)CO)C(=O)c2cc(NC(=O)Cc3cn(C)c4ccccc34)ccc2O[C@H]1CN(C)C(=O)Nc1ccc(F)cc1	none (no result: Mtb FBA inh, PrPC TRFRET, Y pestis TopoI, GDH-TPI counter)
C[C@H]1CCCCO[C@@H](CN(C)Cc2ccncc2)[C@@H](C)CN([C@@H](C)CO)C(=O)c2cc(NC(=O)CCC(F)(F)F)ccc2O1	none (no result: Mtb FBA inh, PrPC TRFRET, Y pestis TopoI, GDH-TPI counter)
N#Cc1ccc2c(c1)nc1ccccn12	Mtb FBA inh active
Cc1ccc(-c2cnc3c(c2)C(=O)N([C@@H](C)CO)C[C@@H](C)[C@@H](CN(C)C(=O)c2ccc(F)cc2)O3)cc1	none (no result: Mtb FBA inh, PrPC TRFRET, Y pestis TopoI, GDH-TPI counter)
COc1ccc(C(=O)/C=C/NCc2ccc(C)cc2)cc1	GDH-TPI counter 44 (no result: TcdB GH inh)
CN(C)C(=O)c1ccc(-c2ccc([C@H]3[C@@H](C#N)N(C(=O)C4CCCC4)[C@H]3CO)cc2)cc1	none (no result: Mtb FBA inh, PrPC TRFRET, Y pestis TopoI, GDH-TPI counter)
N#Cc1ccc2c(c1)nnn2-c1ccccc1	none
c1coc(-c2nnc(-c3ccc4c(c3)OCO4)o2)c1	none (no result: Mtb FBA inh, Y pestis TopoI, GDH-TPI counter)
Cc1cccc2[nH]c(-c3ccc(NC(=O)c4ccco4)cc3)nc12	GDH-TPI counter 58 (no result: TcdB GH inh)
O=C(OCc1ccccc1)N1CCC2CC1c1c(Cl)cccc12 (stereo unspecified)	Y pestis TopoI 59
COc1ccc(OC)c2c1sc(=NC(=O)c1ccco1)n2C	GDH-TPI counter 34
CCOc1cc(/C=C2/NC(=O)N(CC(=O)Nc3cccc(C)c3)C2=O)ccc1OCC(N)=O	GDH-TPI counter 38.2
COCCOC(=O)/C(=C/c1ccc(OC(=O)c2ccccc2)cc1)C(C)=O	Mtb FBA inh 31 (no result: TcdB GH inh, PrPC TRFRET)
O=C(CN1C(=O)S/C(=C\C=C\c2ccccc2)C1=O)Nc1ccc(C(=O)O)cc1	GDH-TPI counter 57.1
O=c1c2ccccc2nc(/C=C/c2ccc(Br)cc2)n1CCO	GDH-TPI counter 35.4
COc1ccc(NC(=O)N[C@H]2CC[C@@H](CCNC(=O)CCN3CCCCC3)O[C@@H]2CO)cc1	none (no result: Mtb FBA inh, PrPC TRFRET, Y pestis TopoI, GDH-TPI counter)
Nc1nc(=S)c2ncn(C3CCCCC3)c2[nH]1	GDH-TPI counter 31
CC(=O)Nc1ccc(NC(=O)/C=C/c2ccc3c(c2)OCO3)cc1	none
CC1CCN(C(=O)CSc2nc(N)c3c4c(sc3n2)CN(C)CC4)CC1	Mtb FBA inh 31 (no result: TcdB GH inh, PrPC TRFRET)
COc1ccccc1-c1coc2c(CN3CCCC(C)C3)c(O)ccc2c1=O (stereo unspecified)	Mtb FBA inh active
Cc1cc(C(=O)N/N=C/C=C/c2ccc(Br)cc2)n[nH]1	GDH-TPI counter 41.8
CCOC(=O)/C=c1\s/c(=C\c2c(OC)ccc3ccccc23)c(=O)n1CC(=O)NCC1CCCO1 (stereo unspecified)	GDH-TPI counter 38
CC(C)CC#Cc1ccc([C@@H]2[C@@H](CO)N3C(=O)CN(C(=O)c4cccc(F)c4)C[C@@H]23)cc1	none (no result: Mtb FBA inh, PrPC TRFRET, Y pestis TopoI, GDH-TPI counter)
COc1ccccc1C=NNC(=O)C(=O)NN=Cc1ccccc1OC	GDH-TPI counter 34
Cn1nc(C(C)(C)C)cc1C(=O)Nc1nc2c(s1)C(=O)CC(C)(C)C2	GDH-TPI counter 40 (no result: TcdB GH inh)
Cc1ccc(NC(=O)CC2S/C(=N/N=C/c3c[nH]c4ccccc34)NC2=O)cc1 (stereo unspecified)	GDH-TPI counter 39 (no result: TcdB GH inh)
CS(=O)(=O)N(CC(=O)Nc1ccc(S(=O)(=O)N2CCOCC2)cc1)c1ccccc1Br	TcdB GH inh 32
O=C(N[C@H]1C=C[C@@H](CC(=O)N2CCOCC2)O[C@@H]1CO)c1cccc(F)c1	none (no result: Mtb FBA inh, PrPC TRFRET, Y pestis TopoI, GDH-TPI counter)
C[C@@H]1CN([C@H](C)CO)C(=O)c2cc(C#CC3CC3)cnc2O[C@@H]1CN(C)C(=O)c1ccc(F)cc1	none (no result: Mtb FBA inh, PrPC TRFRET, Y pestis TopoI, GDH-TPI counter)
CCOC(=O)c1c(-c2ccccc2)c[nH]c1C	none
O=C(N/N=C/C=N/NC(=O)c1ccco1)c1ccco1	GDH-TPI counter 53.9
CCCNS(=O)(=O)c1ccc(OCC(=O)OC)cc1	none (no result: TcdB GH inh)
COc1cc(/C=N/N(C)C)cc(Br)c1O	GDH-TPI counter 32
COCC(C)NC(=O)c1cc2c(ccc3ccccc32)oc1=O (stereo unspecified)	Mtb FBA inh active
NC(=O)Cn1c(O)c(N=NC(=O)CNC(=O)/C=C/c2ccccc2)c2ccccc21	GDH-TPI counter 37
COc1cc(-c2cc3nc(NCCN(C)C)ccn3n2)cc(OC)c1OC	none
O=C(C[C@@H]1CC[C@@H]2[C@H](COC[C@@H](O)CN2C(=O)Nc2cccc(Cl)c2)O1)NCC1CCCCC1	none (no result: Mtb FBA inh, PrPC TRFRET, Y pestis TopoI, GDH-TPI counter)
Cc1ccccc1/C=C/c1nc2ccccc2c(=O)[nH]1	GDH-TPI counter 34
COc1ccc(-c2ccc3c(c2)CNCc2cnnn2-3)cc1	Mtb FBA inh 115 (no result: Y pestis TopoI, GDH-TPI counter)
O=C(NC1CCCCCC1)c1cc2c(=O)n3ccccc3nc2s1	Mtb FBA inh active
CCCNC(=O)N1C[C@@H](O)COC[C@H]2O[C@H](CC(=O)N[C@H]3CCN(Cc4ccccc4)C3)CC[C@@H]21	none (no result: Mtb FBA inh, PrPC TRFRET, Y pestis TopoI, GDH-TPI counter)
CCc1ccccc1NC(=O)c1cccc(NC(=O)/C=C/c2ccco2)c1	GDH-TPI counter 44.4 (no result: TcdB GH inh)
O=C(Oc1ccc2c(c1)OCC2=O)c1ccccc1	none (no result: TcdB GH inh)
NS(=O)(=O)c1ccc(NC(=O)/C=C/c2ccc3c(c2)OCO3)cc1	GDH-TPI counter 36.1
O=C(C(=O)c1ccc(O)c(O)c1)c1ccc(O)c(O)c1	GDH-TPI counter 78.4
O=C(C[C@@H]1C[C@@H]2c3cc(NS(=O)(=O)c4ccc(F)cc4)ccc3O[C@@H]2[C@@H](CO)O1)NCc1cccc(F)c1	none (no result: Mtb FBA inh, PrPC TRFRET, Y pestis TopoI, GDH-TPI counter)
C[C@@H]1CN([C@H](C)CO)C(=O)Cc2cc(NC(=O)Cc3cn(C)c4ccccc34)ccc2O[C@H]1CN(C)S(=O)(=O)c1cccs1	none (no result: Mtb FBA inh, PrPC TRFRET, Y pestis TopoI, GDH-TPI counter)

Screens deposited in PubChem by several laboratories.
